Sampled rows, rich in hits. Any-hit rate of the full collection: about 11%.
PNC assembly inh = High Content Assay for Compounds that inhibit the Assembly of the Perinucleolar Compartment | 3.1% of 140,000 active | activity change (PNC), negative = inhibition, % at 10 µM | PC3M PTB-GFP, PNC prevalence imaging, 16 h; active compounds read low;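 active = readout at or below -70, meaning at least 70% loss of cells showing the perinucleolar compartment, a nuclear body marking cancer cells; inconclusive = readout between -30 and a set limit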;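 note: plate controls were DMSO wells for no effect and camptothecin positive control wells for full effect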
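Read-out is percentage of cells bearing a perinucleolar compartment, from automated 20x imaging of fixed, Hoechst-stained PC3M PTB-GFP cells. Cells were seeded 4 h, then exposed 16 h to compound (23 nl of library stock) in duplicate plates.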
HPGD block = qHTS Assay for Inhibitors of HPGD (15-Hydroxyprostaglandin Dehydrogenase); purified HPGD, NADH fluorescence kinetic, PGE2 substrate; Potency, µM, for inactives: at the top dose activity change, negative = inhibition, actives largely listed as inhibitors; 4.3% of 150,000 active; AID 894, 2007; note: potency is the fitted concentration of half-maximal effect
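NADH formation kinetics: reaction with 30 uM PGE2 and 1 mM NAD+ (final), 20 nM enzyme, Tris-HCl pH 8 with Tween 20, after 15 min compound preincubation at room temperature. Fluorescence change, last versus first of five reads.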
ALDH1A1 block = qHTS Assay for Inhibitors of Aldehyde Dehydrogenase 1 (ALDH1A1); Aldehyde dehydrogenase 1A1 (Homo sapiens), P00352; Purified ALDH1A1, NADH fluorescence, propionaldehyde substrate; Potency, µM (highest dose often 75.3 µM), for inactives: top-dose activity, negative = inhibition, most hits filed as inhibitors; 7.3% of 220,000 active;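 note: potency is the fitted concentration of half-maximal effect; plate controls were no enzyme wells and a reference inhibitor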
IMPase Li cell = qHTS Assay for Identifying the Cell-Membrane Permeable IMPase Inhibitors: Potentiation with Lithium; 0.35% of 210,000 active; CHO-M1 cells, IP1 TR-FRET (IP-One), carbachol + lithium; Potency, µM (top dose mostly 59.4 µM), for inactives: at the highest dose activity, negative = IMPase inhibition, actives largely listed as inhibitors; AID 1457, 2008; active = well fitted curve in the direction sought with a large enough effect; inconclusive = small, poorly fitted or top-dose-only effect, or another doubt; inactive = no such curve, though single readings can be large; an effect the other way counts as inactive or inconclusive;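 note: IP1 builds up when IMPase is blocked and the TR-FRET signal falls; potency is the fitted concentration of half-maximal effect; plate controls were basal vehicle for no effect and high inhibitor control for full effect; nearly all actives have a fitted effect of over 50% in size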
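Test compounds were applied to CHO-M1 cells previously cultured for 16–30 h at 2000 per well. A small lithium amount accompanied them; after 30 min at 37C, IP1 was quantified by TR-FRET.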
ALOX12 inhib = qHTS Assay for Inhibitors of 12-hLO (12-human lipoxygenase) | Polyunsaturated fatty acid lipoxygenase ALOX12 (Homo sapiens), P18054 | purified 12-hLO, xylenol orange hydroperoxide absorbance | 0.12% of 150,000 active | Potency, µM (doses to about 57.1 µM), without a hit: at the top dose activity change, negative = inhibition, usual class: inhibitors; active = well fitted curve in the direction sought with a large enough effect; inconclusive = small, poorly fitted or top-dose-only effect, or another doubt; inactive = no such curve, though single readings can be large; an effect the other way counts as inactive or inconclusive; note: potency is the fitted concentration of half-maximal effect; nearly all actives have a fitted effect of over 55% in size
Target sequence (P18054 whole entry, looked up): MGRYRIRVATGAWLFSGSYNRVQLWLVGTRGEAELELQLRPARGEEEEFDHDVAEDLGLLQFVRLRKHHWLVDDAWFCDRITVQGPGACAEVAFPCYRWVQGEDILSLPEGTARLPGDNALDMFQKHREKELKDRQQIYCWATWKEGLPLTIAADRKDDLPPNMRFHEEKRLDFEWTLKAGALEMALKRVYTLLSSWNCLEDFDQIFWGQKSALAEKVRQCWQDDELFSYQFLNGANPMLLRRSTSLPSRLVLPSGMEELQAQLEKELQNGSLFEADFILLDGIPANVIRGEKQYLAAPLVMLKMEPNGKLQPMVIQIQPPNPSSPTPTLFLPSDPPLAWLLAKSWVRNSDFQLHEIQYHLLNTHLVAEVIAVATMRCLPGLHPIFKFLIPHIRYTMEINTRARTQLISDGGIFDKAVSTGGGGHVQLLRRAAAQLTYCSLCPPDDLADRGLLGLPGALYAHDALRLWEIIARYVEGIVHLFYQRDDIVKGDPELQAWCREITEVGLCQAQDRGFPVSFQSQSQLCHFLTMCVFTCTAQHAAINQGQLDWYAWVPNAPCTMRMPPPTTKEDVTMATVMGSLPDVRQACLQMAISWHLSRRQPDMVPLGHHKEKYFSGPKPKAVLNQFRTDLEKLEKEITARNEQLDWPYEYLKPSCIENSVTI
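Purified human 12hLO (150 nM), preincubated 15 min with compound, then 40 uM arachidonic acid for 30 min, room temperature, Hepes pH 7.0 with 0.01% Triton X-100. Hydroperoxide detected by ferrous iron/xylenol orange; 573/405 nm absorbance ratio gives reaction progress.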
IMPase inh = qHTS Assay for Identifying the Cell-Membrane Permeable IMPase Inhibitors; CHO-M1 cells, IP1 accumulation, HTRF TR-FRET ratio; inhibition (IP1 accumulation), % at 46.1 µM; 120,000 tested, under 10 active; active = well fitted curve in the direction sought with a large enough effect in the signal ratio, not every such curve was filed as active; inconclusive = small, poorly fitted or top-dose-only effect, or a change in a side signal; inactive = no such curve, though single readings can be large or run the other way; the % refers to the signal ratio;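 note: cells stimulated with carbachol in lithium chloride buffer; plate controls were DMSO basal wells for no effect and reference inhibitor wells for full effect; higher means more IMPase inhibition seen as more IP1 and lower FRET ratio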
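Carbachol-driven Gq signalling in CHO-M1 cells (2000/well) generates IP1. Compounds that block IMPase raise IP1 and so reduce the FRET signal from Eu-anti-IP1 and d2-IP1 after a 10 min room-temperature lysis.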
* hit, by the source's call; ? = inconclusive; · = no result shown; [ ] = another dose, or the depositor's remark. Unless noted, calls come from the whole dose curve; as a rule, active = well fitted inhibition curve with a large enough effect (not every such curve was filed as active); inconclusive = small, poorly fitted or top-dose-only effect, or another doubt; inactive = no such curve, though single readings can be large or run the other way. Unless noted, % is set by controls: 0 for no effect and ±100 for the full control effect.

SMILES	PNC assembly inh	HPGD block	ALDH1A1 block	IMPase Li cell	ALOX12 inhib	IMPase inh
C/C(=N\NC(=O)CCc1ccccc1)C1C(=O)c2ccccc2C1=O	·	·	-4%	11%	·	·
N#Cc1cccc(-c2nc(NCc3cccs3)c3ccccc3n2)c1	·	·	2%	18%	·	·
O=C(NN=C1CCCC1)c1cccs1	11	?	34%	9%	0%	·
CCc1c(C)nc(SCC(=O)Nc2cccc(Br)c2)[nH]c1=O	59	3.5µM*	-4%	4%[38.3 µM]	-3%	11
CC(=O)Nc1ccc(C(=O)CSc2nnc(-c3ccc(O)cc3)n2CC2CCCO2)cc1 (stereo not drawn)	37	-15%	?	3%[38.3 µM]	-2%	3
O=C(/C=C/c1ccc(Br)o1)Nc1nccs1	·	·	22µM*	3%	·	·
CC1(C)CC(=O)C(C(C2=C(O)CC(C)(C)CC2=O)c2cccnc2)C(=O)C1 (stereo not drawn)	?	-7%	14µM*	-12%[38.3 µM]	-3%	-9
CC(C(=O)Nc1ccccn1)N1C(=O)C2C3C=CC(C3)C2C1=O (stereo not drawn)	-8	·	25µM*	·	-4%	0
COc1ccccc1-c1nccc(NCc2cccc(C)c2)n1	·	-7%	?	4%	-2%	·
CC(=O)NNC(=O)c1sc(=S)n2c1[nH]c(=O)c1sccc12	·	·	3.5µM*	6%	·	·
c1cncc(CNc2nc(-c3ccoc3)nc3ccccc23)c1	·	-6%	-2%	9%	-1%	·
CCOC(=O)c1c(/N=C/c2ccc(O)cc2O)sc2c1CCC2	?	-23%	?	-8%	-19%	·
COc1ccc(CCNC(=O)CCn2c(SCC#N)nc3ccccc3c2=O)cc1OC	-8	-2%	20µM*	-20%[38.3 µM]	-3%	10
Cn1cccc1C(=O)N1CCC[C@@]2(CCN(Cc3ccc(C#N)cc3)C2)C1	·	-15%	?	22%	-1%	·
Cc1noc(C)c1C(=O)N1CCC2(CCN(Cc3ccncc3)CC2)CC1	·	-8%	-14%	12%	8%	·
CNS(=O)(=O)c1cccc(C(=O)OCc2cc(C(C)=O)ccc2OC)c1	·	·	?	11%	·	·
O=C(O)C[C@H]1OCC=C2C[N@@+]3([O-])CC[C@]45c6ccccc6N[C@@H]4[C@@H]1[C@H]2C[C@H]53	·	-11%	15%[13.5 µM]	14%	5%[11.4 µM]	·
O=C(CN1CC[n+]2c(-c3cccs3)csc21)c1ccc(-c2ccccc2)cc1	·	·	8%	-13%	·	·
O=C(CSc1nnc(COc2ccccc2)n1Cc1ccco1)Nc1ccc2c(c1)OCCO2	-8	-1%	?	33%[38.3 µM]	2%	14
Cn1nc(-c2ccc(N3CCCCC3)c(NC(=O)c3ccco3)c2)c2ccccc2c1=O	?	-29%	32µM*	10%	1%	17
CCn1cc(C(=O)N2CCN(c3ccc([N+](=O)[O-])cc3)CC2)c(=O)c2ccc(C)nc21	·	·	25µM*	-4%	·	·
O=C(Sc1cccc2cccnc12)c1ccc(F)cc1	·	·	?	4%	·	·
CN(Cc1ccccc1)S(=O)(=O)c1ccccc1[N+](=O)[O-]	·	·	9%	10%	·	·
OCC1OC([S-])[C@H](O)C(O)C1O.[Au+] (stereo partly drawn)	·	-25%	?	7%	-22%	·
Cc1ccccc1-n1c(SCC(=O)Nc2ccccc2)nc2nc3c(cc2c1=O)CCCC3	-2	-6%	7.9µM*	2%	-5%	1
SMILES	PNC assembly inh	HPGD block	ALDH1A1 block	IMPase Li cell	ALOX12 inhib	IMPase inh
C=Cc1ccccc1C=C	·	-3%	1%	7%	1%	·
N#Cc1nc(COc2ccccc2)oc1N1CCCCC1	24	?	13µM*	16%[38.3 µM]	-7%	6
COC(=O)c1cc(Cl)c(NC(=O)/C=C/c2ccc(Cl)cc2)cc1OC	0	?	?	13%	2%	-3
CN(C)c1ccc(/C=C2/C(=O)N(c3ccc([N+](=O)[O-])cc3)N=C2N2CCOCC2)cc1	37	-10%	1.3µM*	5%[38.3 µM]	-8%	0
Cc1nn(-c2ccc(Cl)cc2)c2sc(C(=O)c3c(N)n(C)c(=O)n(C)c3=O)cc12	-27	?	?	13µM*	8%	-2
NS(=O)(=O)c1ccc(NS(=O)(=O)c2ccc(NC(=O)c3ccc(-c4ccccc4)cc3)cc2)cc1	57	-23%	1%	0%[38.3 µM]	4%	-2
CCn1c(CNc2nc(-c3ccccc3)cs2)nnc1SCC(=O)NCc1ccco1	12	?	28µM*	-15%[38.3 µM]	-7%	-5
Cc1nn(-c2ccccc2)c(Cl)c1/C=N/Nc1ccc(Cl)c(C(=O)O)c1	2	?	-9%	-8%	-3%	·
CN(C)CCN1C(=O)C(O)=C(C(=O)c2cc3ccccc3o2)C1c1cccc(Br)c1 (stereo not drawn)	-6	-11%	-1%	11µM*	-6%	?
O=C(Nc1ccc2c(c1)OCCO2)N1CCOCC1	·	·	-3%	15%	·	·
CCCCn1c(NC(=O)c2ccc(Br)o2)c(S(=O)(=O)c2ccccc2)c2nc3ccccc3nc21	6	?	?	10µM*	3%	?
CC1Cc2ccccc2N1C(=O)c1ccc(N2CCCCC2)c([N+](=O)[O-])c1 (stereo not drawn)	-20	-19%	22µM*	9%	0%	5
CCCCN(CCCC)C1=C(C(=O)c2ccccc2)N(C)S(=O)(=O)c2ccccc21	·	·	·	·	·	1
CCCCOc1cccc(C(=O)NC(=S)Nc2cccnc2)c1	-10	-12%	25µM*	-2%	-8%	·
Cc1ccc(O)c(Sc2cc(C)ccc2O)c1	1	16µM*	-3%	30%[38.3 µM]	?	20
COc1cc(OC)cc(C(=O)NC(=S)NNC(=O)c2cnccn2)c1	?	-26%	40µM*	13%	1%	12
COC(=O)C1=C(C)NC(=O)NC1c1ccc(-c2ccccc2Cl)o1 (stereo not drawn)	·	·	10µM*	-3%	·	·
N#Cc1ccc(C(=O)CSc2nnc(-c3ccc(C(F)(F)F)cn3)s2)cc1	·	·	35µM*	·	·	·
O=C(NNC(=S)Nc1ccc(OC(F)F)cc1)c1cc2c(s1)CCCC2	0	-19%	8.9µM*	-7%	-4%	9
CN1CCS/C1=C/C=C1/SC(=S)N(Cc2ccccc2)C1=O	76	-14%	1µM*	13%	4%	·

Screening results: PubChem BioAssay, National Center for Advancing Translational Sciences (NCATS)
